From PubChem
Sampled rows, rich in hits. Any-hit rate of the full collection: about 5.2%.
Tau fluor counter: counter-screen for tau fibril formation inhibitors; tau K18 P301L Alexa594 fluorescence, heparin fibrillization; Potency, µM (series often up to 57.7 µM), without a hit: at the top dose activity change, negative = decrease; 0.93% of 280,000 active; note: potency is the fitted concentration of half-maximal effect; nearly all actives have a fitted effect of over 55% in size
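Human tau K18 P301L (15 uM unlabeled, 0.24 uM Alexa 594-labeled) in 100 mM sodium acetate pH 7 with 20 uM heparin, 6 hr at 37 C. ThT 30 uM added, 1 hr ambient; Alexa 594 FP and total fluorescence read at 555/632 nm.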
Sfp inh: Sfp phosphopantetheinyl transferase inhibition. Q9F4F7. Biochemical Sfp PPTase activity, qHTS. Potency, µM, for the others: largest response in the series, negative = inhibition, most hits filed as inhibitors. 3.5% of 310,000 active. AID 1490;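 note: the enzyme is Sfp with the accession as filed and its product quenches rhodamine fluorescence; potency is the fitted concentration of half-maximal effect; 0% = enzyme reaction without inhibitor and -100% = no enzyme wells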
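Step 1, compound plus 15 nM Sfp-PPTase, 15 min, room temperature. Step 2, add rhodamine-CoA (5 uM) and BHQ-2-YbbR (12.5 uM). Step 3, read 525/598 nm fluorescence at 0 and 30 min.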
Tau ThT inhib: tau fibrillization inhibition (ThT binding); Potency, µM (series often up to 57.4 µM), for the others: top-dose activity, negative = inhibition, hits mostly inhibitors; 2.1% of 270,000 active; P10636; AID 1460; recombinant tau K18 P301L, heparin-induced fibrillization, ThT fluorescence; note: potency is the fitted concentration of half-maximal effect; nearly all actives have a fitted effect of over 55% in size
Target sequence (P10636 561-689 P618L limits assumed): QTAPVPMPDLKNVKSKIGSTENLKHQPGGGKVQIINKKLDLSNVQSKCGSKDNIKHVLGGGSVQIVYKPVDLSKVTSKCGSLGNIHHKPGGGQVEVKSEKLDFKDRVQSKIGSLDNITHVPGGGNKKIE
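Fibril formation assay: tau K18 P301L at 15 uM with trace Alexa 594 label, heparin inducer 20 uM, pH 7 sodium acetate buffer, 37 C for 6 hr; endpoint ThT signal.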
Tau fibril FP: tau fibrillization inhibition (FP) | 0.39% of 280,000 active | Potency, µM (top dose mostly 57.7 µM), inactives show top-dose activity, negative = inhibition, most hits filed as inhibitors | AID 1468 | P10636 | K18 P301L tau heparin fibrillization, Alexa594 FP, 6 h; note: potency is the fitted concentration of half-maximal effect; nearly all actives have a fitted effect of over 55% in size
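FP of Alexa 594-tau after heparin (20 uM) induction. Substrate: human K18 P301L, 15 uM unlabeled, 0.24 uM labeled. Buffer 100 mM sodium acetate pH 7. 6 hr, 37 C.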
Coupling enz: counter-screen for Giardia aldolase inhibitors: coupling enzyme system. coupling enzyme system counterscreen, AmpLite Red fluorescence. activity change, negative = inhibition, % at 58.2 µM, hits read low. 0.67% of 290,000 active. AID 2472; in the data active = activity change below about -30%
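Fluorescence at 525 nm excitation and 598 nm emission measured inhibition of the coupled detection system without aldolase. Compounds (at 57.5 uM final) were preincubated 10 min at room temperature with coupling enzyme reagent before a 20 min substrate/AmpLite Red step.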
The depositor's hits bear a star; ! = a repeat was not active; [ ] = another dose, or the depositor's remark. Unless noted, calls come from the whole dose curve; as a rule, active = well fitted curve in the direction sought with a large enough effect; inconclusive = small, poorly fitted or top-dose-only effect, or another doubt; inactive = no such curve, though single readings can be large; an effect the other way counts as inactive or inconclusive. Unless noted, % is set by controls: 0 for no effect and ±100 for the full control effect.

COc1ccc(CNc2ncnc3ccc(-c4c(C)noc4C)cc23)cc1 was read as Sfp inh -19% and Coupling enz -5.
O=[N+]([O-])c1cccc(/C([O-])=C(/C(=S)Nc2ccccc2)[n+]2ccccc2)c1 was read as Tau fluor counter -2%, Sfp inh inconclusive, Tau ThT inhib -1%, Tau fibril FP 2% and Coupling enz -14.
`COc1ccc(NC(=O)Cn2cnc3c(oc4ccccc43)c2=O)cc1OC` gave Tau fluor counter inconclusive, Tau ThT inhib -13% and Tau fibril FP -1%.
For CN1/C(=C\C=Nc2ccc3ccccc3c2)C(C)(C)c2ccccc21 the results were Tau fluor counter -24%, Sfp inh -12%, Tau ThT inhib inconclusive, Tau fibril FP -1% and Coupling enz -7.
`CCOc1cc(/C=N\Nc2ccc([N+](=O)[O-])cc2)ccc1OCC(=O)Nc1ccc(C)c(C)c1` gave Tau fluor counter inconclusive, Sfp inh -10%, Tau ThT inhib 2.2µM*, Tau fibril FP 12% and Coupling enz -1.
`CCCC(=O)N1CCN(c2ccc(NC(=S)NC(=O)c3cccc(C)c3)cc2)CC1` gave Tau fluor counter inconclusive, Sfp inh -16%, Tau ThT inhib 8.9µM*, Tau fibril FP -4% and Coupling enz 0.
Cc1ccc2nc(N(CCCN(C)C)C(=O)c3ccc(S(=O)(=O)N4CCc5ccccc5C4)cc3)sc2c1 was read as Sfp inh 50µM* and Coupling enz 1.
`CCOc1ccc(NC(=O)C2CCN(c3nnc(C)c4c(C)n(-c5ccccc5)nc34)CC2)cc1` gave Tau fluor counter 2%, Tau ThT inhib 4% and Tau fibril FP 6%.
For Cn1cccc1/C=C1\SC(=S)N(NC(=O)c2ccc(F)cc2)C1=O the results were Tau fluor counter inconclusive, Sfp inh -13%, Tau ThT inhib 3.5µM*, Tau fibril FP -13% and Coupling enz 2.
Cc1ccc(C(=O)/C=C/C(=O)c2ccc(C)cc2)cc1 was read as Tau fluor counter 3%, Sfp inh 3.2µM*, Tau ThT inhib -10%, Tau fibril FP -7% and Coupling enz 2.
Screening Cc1c(/C=N/Nc2nc3ccccc3[nH]2)c2ccccc2n1C returned Tau fluor counter 14µM*[quencher], Sfp inh inconclusive, Tau fibril FP 18% and Coupling enz -4.
COc1ccccc1COn1c(=O)c(-c2ccco2)[n+]([O-])c2ccccc21 was read as Tau fluor counter -15%, Sfp inh 50µM*, Tau ThT inhib inconclusive, Tau fibril FP 3% and Coupling enz -7.
Screening Cn1c(=O)n(C)c2cc(/C=C3/NC(=O)N(Cc4ccccc4)C3=O)ccc21 returned Tau fluor counter -13%, Sfp inh 15%, Tau ThT inhib -7%, Tau fibril FP 1% and Coupling enz 0.
For c1ccc(-c2nc(N3CCCCCC3)c3ccccc3n2)nc1 the results were Tau fluor counter -14%, Sfp inh -29%, Tau ThT inhib -8%, Tau fibril FP -7% and Coupling enz -1.
O=C(Nc1nnc(-c2ccc(F)cc2)s1)c1ccco1 was read as Sfp inh -1% and Coupling enz 0.
O=C(O)c1ccc(N/N=C/C2=C(N3CCOCC3)C(=C\c3ccccc3)/CC2)cc1 was read as Tau fluor counter inconclusive, Sfp inh 50µM*, Tau ThT inhib inconclusive, Tau fibril FP 2% and Coupling enz 5.
Screening Nc1ccccc1N=Cc1ccc(-c2cccc(Cl)c2)o1 returned Tau fluor counter inconclusive, Sfp inh 32µM*, Tau ThT inhib inconclusive, Tau fibril FP -8% and Coupling enz -1.
`O=C(Cc1ccc(Cl)cc1)Nc1ncc([N+](=O)[O-])s1` gave Tau fluor counter -14%, Sfp inh -19%, Tau ThT inhib inconclusive, Tau fibril FP 11% and Coupling enz 1.
For CC(C)c1nn2c(=O)cc(COC(=O)c3ccccc3NC(=O)C3CCCCC3)nc2s1 the results were Tau fluor counter 0%, Tau ThT inhib 1% and Tau fibril FP 1%.
For CCC(=NCc1ccccc1)C1=C(O)C(C(=O)OC)C(C)(C)CC1=O (centres undefined) the results were Tau fluor counter -9%, Sfp inh -1%, Tau ThT inhib inconclusive, Tau fibril FP 0% and Coupling enz 2.
